The values below come from PubChem BioAssay (NCATS).

The structures appear in SMILES notation. “And” between values parts separate entries of the source, which are not always exact repeats. Identical values can stand only once. Inconclusive results are not listed. More than one record can exist for a structure, and the calls need not agree. The source made the active and inactive calls. Calls come from the whole dose curve; as a rule, active = well fitted curve in the direction sought with a large enough effect; inconclusive = small, poorly fitted or top-dose-only effect, or another doubt; inactive = no such curve, though single readings can be large; an effect the other way counts as inactive or inconclusive.

Test [1] in a line: Viability qHTS for spleen associated tyrosine kinase inhibitor (SYKi) naive MV4-11 cells (AID 1963823). Note: nearly all actives have a fitted effect of over 40% in size. A digest of the protocol:
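Luminescence from CellTiter-Glo, developed 10 min at room temperature, gave viability of MV4-11 cells never exposed to SYK inhibitor. Cells (500/well) had been incubated with compounds for 72 hr under standard culture conditions.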
(Quantitative high-throughput screening tests each substance at several concentrations.)

Test [2] in a line: Viability qHTS for spleen associated tyrosine kinase inhibitor (SYKi) drug resistant MV4-11 cells (AID 1963824). Note: nearly all actives have a fitted effect of over 35% in size. A digest of the protocol:
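SYK-inhibitor-resistant MV4-11 AML cells were seeded at 500 per well onto compound and cultured 72 hours (37 °C, 5% CO2). CellTiter-Glo was then added, and after 10 min at room temperature, luminescence gave viability.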

Test [3] in a line: Quantitative highthroughput screen to assess conditional lethalithy of NOMO1 cells grown in RPMI1640 with untreated serum (RPMI+s) (AID 1963876).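 For Viability: 100% = DMSO wells and 0% = empty wells without cells.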 Note: nearly all actives have a fitted effect of over 35% in size. A digest of the protocol:
(§1)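 Each medium arm—HPLM with 10% dialyzed FBS, or RPMI1640 with 5 mM glucose and 10% untreated or dialyzed FBS—was screened against an 11-point, 3-fold compound titration for 48 h at 37 °C, with CellTiter-Glo luminescence as endpoint.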

The nature of test [4]: Quantitative highthroughput screen to assess conditional lethalithy of NOMO1 cells grown in Human Plasma-Like Medium with dialyzed fetal bovine serum (HPLM+ds) (AID 1963878).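 For Viability: 100% = DMSO wells and 0% = empty wells on each plate.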 Note: nearly all actives have a fitted effect of over 35% in size. A digest of the protocol: as §1
Test [5] is described as follows: Quantitative highthroughput screen to assess conditional lethalithy of P12 Ichikawa cells grown in Human Plasma-Like Medium with dialyzed fetal bovine serum (HPLM+ds) (AID 1963879). For Viability: series mostly up to about 46 µM. Note: nearly all actives have a fitted effect of over 35% in size. Conditions: Potency: viability. A digest of the protocol:
as §1

A short description of test [6]: Quantitative highthroughput screen to assess conditional lethalithy of P12 Ichikawa cells grown in RPMI1640 with dialyzed fetal bovine serum (RPMI+ds) (AID 1963880).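 For Viability: 100% = DMSO wells and 0% = empty wells on each plate.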 Note: nearly all actives have a fitted effect of over 35% in size. Conditions: Potency: P12-Ichikawa viability. A digest of the protocol: as §1
A short description of test [7]: Quantitative highthroughput screen to assess conditional lethalithy of P12 Ichikawa cells grown in RPMI1640 with untreated serum (RPMI+s) (AID 1963881).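 For Viability: series mostly up to about 46 µM; 100% = DMSO wells and 0% = empty wells without cells.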 Note: nearly all actives have a fitted effect of over 35% in size. Conditions: Potency: viability. The procedure, abridged: as §1
A short description of test [8]: Cellular viability qHTS for adrenocortical cancer (ACC) cell line SW-13 (AID 1963989).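 For activity (max response): cells grown in serum-free medium with ITS supplement; % is set by controls: 0 for no effect and ±100 for the full control effect.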 Note: nearly all actives have a fitted effect of over 65% in size. The note with it: SW-13 ACC cells viability, CellTiter-Glo, 48 h; activity (max response): stronger effect = lower value. The procedure, abridged:
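Viability was read as CellTiter-Glo luminescence after 48 h compound treatment (up to 46 uM final) of SW-13 cells grown serum-free; titration curves were fit with a four-parameter logistic model to give IC50 and efficacy.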

The nature of test [9]: Cellular viability qHTS for adrenocortical cancer (ACC) cell line NCI-H295R (AID 1963990). Note: nearly all actives have a fitted effect of over 60% in size. The procedure, abridged:
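CellTiter-Glo ATP luminescence, read 48 h after compound addition, measured viability of NCI-H295R adrenocortical cells grown serum-free with ITS. Final concentrations spanned up to 46 uM. Data normalized to DMSO and doxorubicin, fitted for IC50 and maximal response.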

The nature of test [10]: Quantitative highthroughput screen to assess conditional lethalithy of SEM cells grown in RPMI1640 with unreated serum (RPMI+s) (AID 1963883).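 For Viability: 100% = DMSO wells and 0% = empty wells without cells.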 Note: nearly all actives have a fitted effect of over 35% in size. The procedure, abridged:
as §1

The nature of test [11]: Quantitative highthroughput screen to assess conditional lethalithy of SEM cells grown in RPMI1640 with dialyzed fetal bovine serum (RPMI+ds) (AID 1963884).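 For Viability: series mostly up to about 46 µM; 100% = DMSO control wells and 0% = empty wells without cells.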 Note: nearly all actives have a fitted effect of over 35% in size. A digest of the protocol: as §1
The nature of test [12]: Quantitative highthroughput screen to assess conditional lethalithy of SEM cells grown in Human Plasma-Like Medium with dialyzed fetal bovine serum (HPLM+ds) (AID 1963882). For Viability: series mostly up to about 46 µM. Note: nearly all actives have a fitted effect of over 35% in size. A digest of the protocol:
as §1
Potency is the fitted concentration of half-maximal effect.

As to `COc1ccc2cccc(CCNC(C)=O)c2c1`, the Potency result in [1], in test [2], in test [3], in [4], in [5] and in test [6] was “inactive” in each case. Further, the Potency entry in test [7] and in test [9] was “inactive” throughout. The activity (max response) in test [8] is 13% (inactive).

On to `CC1(CN2CCC(n3c(=O)[nH]c4ccccc43)CC2)OCc2ccccc2-n2cccc21` (stereo unspecified), for which the Potency in test [1] was 16.6 µM (active); in test [2], 21.1 µM (active) and 10.3 µM (active) and 14.8 µM (active); in [8], 20.6 µM (active) and 25.1 µM (active); in test [9], 23.1 µM (active). The Potency result in test [3], in test [4], in test [5], in [6], in test [7] and in test [10] was “inactive” in each case. Moreover, the Potency result in test [11] was “inactive”.

As to `O=C1c2c(O)cc(O)cc2OC(c2ccc(O)c(O)c2)C1O` (stereo unspecified), the Potency result in test [1], in test [2], in [3], in [4], in [5] and in [6] was “inactive” in each case. The Potency result in test [7], in test [12], in [10], in [11] and in test [9] was “inactive” in each case. Also, the activity (max response) in [8] is -4.92% (inactive).

For the compound `COc1cc(N2CCC(N(C)C)CC2)ccc1Nc1ncc(Cl)c(Nc2ccccc2P(C)(C)=O)n1`, the Potency in [1] is 0.0661 µM (active); in [2], 116 nM (active) and 148 nM (active); in test [3] it was 2.63 µM (active); in test [4] it was 1.05 µM (active); in test [5], 0.933 µM (active); in test [7], 2.09 µM (active). Further, the Potency is 0.467 µM (active) in test [12], 0.524 µM (active) in test [11], 2 µM (active) in test [8] and 8.91 µM (active) in test [9].

Turning to `COC(=O)C1C2CC3c4[nH]c5cc(OC)ccc5c4CCN3CC2CC(OC(=O)c2cc(OC)c(OC)c(OC)c2)C1OC` (stereo unspecified), the Potency is 16.6 µM (active) in [1] and 11.8 µM (active) in test [2]. In addition, the Potency entry in [3], in [4], in test [5], in test [6], in [7] and in test [12] was “inactive” each time. In test [10], the Potency result is “inactive”. In addition, the activity (max response) in [8] is -10.6% (inactive).

Take `Cc1nc2cnc3ccc(C#Cc4cccnc4)cc3c2n1-c1ccc(C(C)(C)C#N)cc1`: the Potency in test [1] is 8.2 µM (active) and 235 nM (active); in [2], 8.2 µM (active) and 332 nM (active); in test [3], 1.32 µM (active); in test [4], 0.209 µM (active); in test [10], 0.132 µM (active); in [11], 0.209 µM (active). For the same compound, the Potency in test [9] is 0.891 µM (active).

Turning to `CC(C)(C)c1nc(-c2cccc(NS(=O)(=O)c3c(F)cccc3F)c2F)c(-c2ccnc(N)n2)s1`, the Potency is 1.84 µM (active) in test [1]; 16.6 µM (active) in test [2]; 11.8 µM (active) in [3]; 2.96 µM (active) in test [4]; 0.743 µM (active) in test [6]; 2.64 µM (active) in test [10]. The Potency result in test [5], in test [12] and in [11] was “inactive” throughout.

For `Clc1ccc(C(Cn2ccnc2)OCc2ccsc2Cl)c(Cl)c1` (stereo unspecified), the Potency is 8.33 µM (active) in [1], 9.34 µM (active) in [2], 18.4 µM (active) in [8] and 31.6 µM (active) in [9]. Also, the Potency entry in test [3] and in test [4] was “inactive” in each case.

For `CC1=CC(=O)c2ccccc2C1=O`, the Potency in test [1] is 7.42 µM (active); in test [2], 4.68 µM (active). Further, the Potency result in [3], in test [4], in test [5], in [6] and in test [7] was “inactive” in each case. For the same compound, the activity (max response) in test [8] is 13.5% (inactive).

In the case of `COc1c(Cl)cc2c([nH]c3cnccc32)c1NC(=O)c1cccnc1C`, the Potency in test [1] was 20.9 µM (active); in [2] it was 18.6 µM (active) and 20.6 µM (active). Moreover, the Potency entry in test [3], in [4], in [6], in [7], in test [12] and in test [11] was “inactive” throughout. The Potency result in test [9] was “inactive”. Moreover, in test [8], the activity (max response) is -4.78% (inactive).

Turning to `O=C(O)CCCc1c[nH]c2ccccc12`, the Potency result in test [1], in test [2], in test [3], in test [4], in test [5] and in test [6] was “inactive” throughout. The Potency entry in test [7], in test [10], in [11] and in [9] was “inactive” in each case. Further, the activity (max response) in [8] was 1.46% (inactive).

In the case of `CC[C@H](C)C(=O)O[C@H]1C[C@@H](C)C=C2C=C[C@H](C)[C@H](CC[C@@H]3C[C@@H](O)CC(=O)O3)[C@H]21`, the Potency in test [1] was 8.33 µM (active); in [2], 2.66 µM (active) and 3.17 µM (active) and 4.68 µM (active); in test [4] it was 14.8 µM (active); in test [9], “inactive and 17.8 µM (active)”. The Potency result in test [3], in test [12] and in test [11] was “inactive” each time. The activity (max response) in test [8] is -5.87% (inactive).

On to `O=C1CCc2ccc(OCCCCN3CCN(c4cccc(Cl)c4Cl)CC3)cc2N1`, for which the Potency was 10.5 µM (active) in test [1] and 9.34 µM (active) in [2]. Moreover, the Potency result in test [3], in [4], in test [5], in [6], in [7] and in [12] was “inactive” in each case. Also, the Potency entry in [10] and in test [9] was “inactive” throughout.

For `CCCCCCCCCCCCCCCCCCCCCCO`, the Potency result in test [1], in test [2], in test [3], in test [4], in test [5] and in [6] was “inactive” throughout. Further, the Potency result in test [7], in test [12], in test [10], in test [11] and in test [9] was “inactive” throughout. Besides, the activity (max response) in test [8] is -13.9% (inactive).

In the case of `NC(=O)[C@@H](CCC(F)(F)F)N(Cc1ccc(-c2ncon2)cc1F)S(=O)(=O)c1ccc(Cl)cc1`, the Potency was 20.9 µM (active) in test [1]; 18.6 µM (active) in [2]; 20.9 µM (active) in [4]; 23.5 µM (active) in test [12]; 16.6 µM (active) in test [10]; 18.7 µM (active) in test [11]. Further, the Potency in test [8] was 28.2 µM (active). In test [3], the Potency entry is “inactive”.
